Assay results reported in PubChem BioAssay.
Calls of active or inactive are those of the source.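 How the source made its calls: active means inhibition of the reporter signal at or above 50%; inactive means inhibition below 50%.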

Assay: inhibitors of poly I:C-induced TLR3 signaling, primary screen, cell-based, poly I:C stimulus, luciferase, 10K MLSCN set (AID 602277)
Conditions: HEK293-TLR3 RL24 IRF3 luciferase reporter, at 10 µM, stronger effect = higher value

inhibition, active:
O=c1c2ccccc2cnn1-c1nc2ccccc2s1 93.6%

inhibition, inactive:
CC(C)=CC(=O)Nc1ccc(Br)cc1 -158%
COc1cccc2c(=O)c3c(cnn3C)n(C)c12 -29.4%
O=C(c1noc2c1CCc1ccccc1-2)N1CCOCC1 -37.8%
CCN1CCN(C(=O)c2ccc3c(=O)n(C4CCCC4)c(=S)[nH]c3c2)CC1 -6.81%
CCC(Oc1ccc2ccccc2c1)C(=O)O (centres undefined) -32.2%
CC(=O)c1nnn(-c2nc(N3CCCC3)nc(N(c3ccccc3)c3ccccc3)n2)c1C 26.9%
COc1ccc(-n2cc(-c3ccccc3)c3c(N4CCN(CCO)CC4)ncnc32)cc1 25.2%
O=C(N1CCCCCC1)N1CCN(S(=O)(=O)N2CCCCC2)CC1 12.9%
OCC#CCSc1nnc(-c2ccccc2Br)o1 -45.2%
CC(C(=O)N1CCc2ccccc21)N1CCc2ccccc2C1 (centres undefined) 22.3%
C=CCN(CC=C)C(=O)CN1C(=O)c2ccccc2C1=O 22.1%
O=C(Cn1nnc2c(cnn2-c2ccc(F)cc2)c1=O)c1ccccc1F 10.7%
COc1cccc(-c2noc(CCC(=O)NC3CCCCC3)n2)c1 15.2%
Cc1cc(C)c2cc(CN(CC3CCCO3)C(=O)NC3CCCCC3)c(=O)[nH]c2c1 (centres undefined) 17.3%
CCOc1cc(C)c(Cl)cc1S(=O)(=O)N(C)C 22.4%
COc1ccc(CCNS(=O)(=O)c2ccc3c(c2)CCN3C(=O)CCC(=O)O)cc1OC 21.5%
CCOc1ccc(OCc2cccc(C(=O)O)c2)cc1 -87.1%
CCC(C)c1ccc(NC(=O)C2CC2)cc1 (centres undefined) -80.1%
O=C(CC1CCCCC1)NCc1ccccn1 12.6%
CS(=O)(=O)N(CC(=O)N1CCN(c2cccc(Cl)c2)CC1)C1CCCCC1 0.307%
Cc1ccc(N2CCN(C(=O)c3ccccc3Br)CC2)c(C)c1 23.3%
COC(=O)c1c(N)nc(C)n1-c1ccc(OC)cc1 9.69%
O=C(O)CC1CCCC(c2ccccc2)C1=O (centres undefined) 11.2%
